# Experimental data reported in PubChem BioAssay (Tox21).
# “And” between values parts separate entries of the source, which are not always exact repeats. Equal entries are not always repeated. Results filed as inconclusive are left out. Entries that show only a call come without a potency. The source holds several records for some structures; these can differ, active in one and inactive in another. The source made the active and inactive calls. The call rests on the fitted dose curve.
# Target: Retinoic acid receptor RXR-alpha (Homo sapiens) (UniProt P19793)
# Assay: qHTS assay to identify small molecule agonists of the RXR signaling pathway (AID 1159527); further: nearly all actives have a fitted effect of over 35% in size
# Conditions: HEK293T RXRa-UAS-bla, beta-lactamase ratio, 16 h; series mostly up to 76.8 µM
# Source text: U.S. Tox21 Program National Center for Advancing Translational Sciences [NCATS] NIH Chemical Genomics Center [NCGC] U.S. Environmental Protection Agency [EPA] National Institutes of Environmental Health Sciences [NIEHS] National Toxicology Program [NTP] U.S. Food and Drug Administration [FDA] Tox21 Assay Overview: The Retinoid X receptor (RXR), a nuclear hormone receptor expressed in liver, spleen, placenta, epidermis, central nervous system. These receptors are able to form homo and heterodimers with other nuclear receptors and due to this heterodimerizing ability, RXR functions as master regulators producing diverse physiological effects. Three subtypes of RXR exist; alpha, beta and gamma. Retinoid X receptor alpha (RXR-alpha) has potential roles in metabolic signaling pathways, skin alopecia, dermal cysts, cardiac development, insulin sensitization etc. Therefore screening environmental chemicals on RXR-alpha signaling can be used for the studies focused on such therapeutic applications. For quantification of RXR-alpha ligands signaling, GeneBLAzer RXR alpha-UAS-bla HEK 293T (Life Technologies, Carlsbad, CA) cells containing a beta-lactamase reporter-gene under control of Retinoid X receptor-alpha response element were used to screen Tox21 10K library.
# Tox21 Assay Protocol Summary: RXR-alpha HEK 293T cells were dispensed at 2,000 cells/6 uL of assay medium containing 2% charcoal-stripped FBS using a Multidrop Combi (ThermoFisher Scientific, Waltham, MA) dispenser. The assay was performed in black wall/clear-bottom 1536-well plates (Greiner Bio-One North America Inc. Monroe, NC). 9-cis retinoic acid was used as a positive control in the agonist mode screen. After the assay plates were incubated at 37 C and 5% CO2 for 5 hr, 23 nL of compounds dissolved in DMSO, positive controls or DMSO only were transferred to the assay plate by a Pintool station (Kalypsys, San Diego, CA). The assay plates were incubated at 37 C and 5% CO2 for 16 hr. One uL of LiveBLAzer B/G FRET substrate (Life Technologies) was added using a Flying Reagent Dispenser (Aurora Discovery, San Diego, CA) and the plates were incubated at room temperature for 2 hr. Fluorescence intensity (405 nm excitation, 460/530 nm emission) was measured using an Envision plate reader (PerkinElmer, Shelton, CT).
# Potency means the concentration at half of the fitted maximal effect.
# Sequence of Retinoic acid receptor RXR-alpha (Homo sapiens) (P19793 whole entry, looked up): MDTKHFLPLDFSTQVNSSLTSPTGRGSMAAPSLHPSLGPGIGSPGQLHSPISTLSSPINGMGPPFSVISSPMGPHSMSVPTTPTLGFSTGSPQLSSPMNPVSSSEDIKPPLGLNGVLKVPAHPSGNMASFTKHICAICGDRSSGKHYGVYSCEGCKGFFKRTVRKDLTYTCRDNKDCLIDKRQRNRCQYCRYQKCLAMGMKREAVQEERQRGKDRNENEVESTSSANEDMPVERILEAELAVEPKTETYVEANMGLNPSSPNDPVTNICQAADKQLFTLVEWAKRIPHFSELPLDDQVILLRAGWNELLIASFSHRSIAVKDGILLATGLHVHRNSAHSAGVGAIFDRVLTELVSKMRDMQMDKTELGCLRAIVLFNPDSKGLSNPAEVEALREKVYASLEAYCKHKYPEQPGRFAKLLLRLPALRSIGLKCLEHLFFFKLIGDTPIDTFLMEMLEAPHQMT
row,Compound,Potency
1,Cl[C@H]1OCCO[C@@H]1Cl,inactive
2,O=C/C=C/c1ccccc1,inactive
3,O=P1(NCCCl)OCCCN1CCCl (stereo not given),inactive
4,O=[N+]([O-])c1ccc(Cl)c(Cl)c1,inactive
5,Cc1ccccc1N,inactive
6,OCC(O)CCl (stereo not given),inactive
7,Cc1cccc(N)c1C,11.4 µM (active) and inactive
8,CNC(=O)O/N=C/C(C)(C)S(C)(=O)=O,inactive
9,CCCOC(=O)c1ccccc1C(=O)OCCC,inactive
10,CC(=O)/C=C/c1ccccc1,inactive
11,CC(=O)C1CCOC1=O (stereo not given),inactive
12,COP(=S)(OC)SCN1C(=O)c2ccccc2C1=O,inactive
13,COC(C)(C)CCCC(C)C/C=C/C(C)=C/C(=O)OC(C)C (stereo not given),inactive
14,Cc1ccc(N)cc1,inactive and 19.5 µM (active)
15,CNC(=O)O/N=C/C(C)(C)S(C)=O (stereo not given),inactive
16,CNC(=O)O/N=C/C(C)(C)SC,inactive
17,Nc1ccc(N)cc1,inactive
18,CC(C)CCCCCCOC(=O)c1ccccc1C(=O)OCCCCCCC(C)C,inactive
19,OCCCCO,inactive
20,C=CC(=O)OCC(CC)CCCC (stereo not given),inactive

row,Compound,Potency
1,C=C(C)C(=O)OCC(CC)CCCC (stereo not given),inactive
2,Cc1cccc(C)c1NC(=O)CN1CCCC1=O,inactive
3,Nc1nc(N)nc(NC2CC2)n1,inactive
4,O=C(O)COc1ccccc1,inactive
5,CC12CC1(C)C(=O)N(c1cc(Cl)cc(Cl)c1)C2=O (stereo not given),inactive
6,CN(C)C(=O)C(c1ccccc1)c1ccccc1,inactive
7,Nc1ccc([As](=O)(O)O)cc1,inactive
8,Oc1c(Br)cc(Br)cc1Br,inactive
9,CC[N+](=O)[O-],inactive
10,OCc1ccco1,inactive and 5.49 µM (active)
11,O=[N+]([O-])c1ccc(Cl)cc1,inactive
12,O=S(=O)(O)OOS(=O)(=O)O,inactive
13,Cc1ccc(N=C=O)cc1N=C=O,inactive
14,O=[N+]([O-])c1cc([As](=O)(O)O)ccc1O,inactive
15,Nc1cccc(Cl)c1,inactive
16,O=C(O)CCCc1ccc(N(CCCl)CCCl)cc1,inactive
17,ClCCOCCCl,inactive
18,FC(F)(F)c1ccc(Cl)cc1,inactive
19,O=C(O)C1C(C(=O)O)C2(Cl)C(Cl)=C(Cl)C1(Cl)C2(Cl)Cl (stereo not given),inactive
20,O=C(O)Cc1ccccc1,inactive
